Active and inactive are the calls of the source. No rule for the calls is given here.

The target in this test is Pantothenate synthetase (Mycobacterium tuberculosis (strain ATCC 25618 / H37Rv)) (UniProt P9WIL5). The test can be described thus: Recombinant Mtb pantothenate synthetase (PanC) inhibitors, coupled enzyme, confirmatory (AID 375).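 Also: 0% = full reaction with vehicle and 100% = no enzyme background.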 The settings on record: coupled enzyme assay; at 10 µM, active compounds read high.
Chain of Pantothenate synthetase (Mycobacterium tuberculosis (strain ATCC 25618 / H37Rv)) (P9WIL5 whole entry, looked up): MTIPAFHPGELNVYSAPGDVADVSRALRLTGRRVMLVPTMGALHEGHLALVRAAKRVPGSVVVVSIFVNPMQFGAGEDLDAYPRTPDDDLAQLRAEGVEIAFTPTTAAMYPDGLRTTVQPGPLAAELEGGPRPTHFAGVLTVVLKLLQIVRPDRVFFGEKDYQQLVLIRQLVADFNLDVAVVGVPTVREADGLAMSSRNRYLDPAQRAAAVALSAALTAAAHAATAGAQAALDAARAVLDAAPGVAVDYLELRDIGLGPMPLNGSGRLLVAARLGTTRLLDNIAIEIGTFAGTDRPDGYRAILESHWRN
For `CC1CN(Cc2nc3c(c(=O)[nH]c(=O)n3C)n2CC(N)=O)CC(C)O1` (configuration not stated), the inhibition was 4% (inactive).
Under `O=C(N1CCCCCC1)N1CCN(C(=O)N2CCOCC2)CC1` stands 0% (inactive); under `Cc1[nH]c2ccccc2c1Cc1nnc(SCC(=O)NCc2ccco2)o1`, 1% (inactive).
Take `Cc1cc(Cl)c(S(=O)(=O)N2CCN(c3ccc(F)cc3)CC2)cc1OCC(N)=O`: the inhibition is 0% (inactive).
In the case of `COc1ccc(OC)c(S(=O)(=O)NCCC2=CCCCC2)c1`, the inhibition is 6% (inactive).
The same measure for `O=C(NCC1CCCO1)C1c2ccccc2C(=O)N1C1CCCCCC1` (configuration not stated): 0% (inactive).
Turning to `CCOC(=O)C1CCN(c2c(NCCN3CCN(c4ccccc4)CC3)c(=O)c2=O)CC1`, the inhibition is 0% (inactive).
Regarding `COc1ccccc1CN1C(=S)SC(C)(C)C1NO` (configuration not stated), the inhibition is 0% (inactive).
The same measure for `Cc1ccc(C(c2sc3nc(C)nn3c2O)N2CC(C)OC(C)C2)cc1` (configuration not stated): 0% (inactive).
Under `O=c1c2ccccc2nc2n1CCN2` stands 0% (inactive).
With `C=CCn1cc(C(=O)NCCOC)c(=O)c2cc(S(=O)(=O)N(CC)CC)ccc21`, the inhibition is 0% (inactive).
Under `CCC(CCC(=O)Nc1cccc(C(=O)O)c1)C(=O)O` (configuration not stated) stands 2% (inactive); under `Cc1ccc2c(c1)N(CC(=O)Nc1ccc3c(c1)OCCO3)C(=O)CO2`, 0% (inactive); under `CC(C)N(C=O)C1(C(=O)NC2CCCCC2)CCCCC1`, 4% (inactive).
The same measure for `Cc1ccc(C(=O)OCC(=O)Nc2ccc3c(c2)OCO3)o1`: 4% (inactive); for `O=C1C=C(NCc2ccco2)C2(CCCCC2)O1`: 0% (inactive); for `COC(=O)c1cccc(NC(=O)CN2CCN(Cc3ccccc3)CC2)c1`: 2% (inactive).

These data come from PubChem BioAssay.
